Measured values: the supplement of paper PMC6555819

Columns and labels:
Assay in all cases: PBM binding z-score (relative to random genomic background probes); higher = stronger binding; sequences stand for … in GC…GCGATTGACAGCGTAGAATGAAGG
[1] = system: FXR:RXRa (NR concentration 270 nM, RXRa partner concentration 90 nM)
Outline: (§1)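 Random background probes are the reference for binding z-scores. These scores derive from regression-normalized fluorescence on custom Agilent 4×180K protein-binding microarrays incubated 1 h with ligand-free nuclear receptor dimers. Binding was detected with antibodies against each partner (one per run).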

[2] = system: LXRa:RXRa (NR concentration 270 nM, RXRa partner concentration 90 nM)
Outline: as §1

[3] = system: LXRa homodimer (NR concentration 270 nM)
Outline: as §1

[4] = system: LXRb:RXRa (NR concentration 270 nM, RXRa partner concentration 90 nM)
Outline: as §1

[5] = system: LXRb homodimer (NR concentration 270 nM)
Outline: as §1

[6] = system: PPARa:RXRa (NR concentration 270 nM, RXRa partner concentration 90 nM)
Outline: as §1

[7] = system: PPARg:RXRa (NR concentration 180 nM, RXRa partner concentration 90 nM)
Outline: as §1

[8] = system: PPARg:RXRa 270nM:90nM, anti-RXR (NR concentration 270 nM, RXRa partner concentration 90 nM)
Outline: as §1

[9] = system: PPARg:RXRa 30nM:10nM, anti-RXR (NR concentration 30 nM, RXRa partner concentration 10 nM)
Outline: as §1

[10] = system: PPARg:RXRa 90nM:30nM, anti-RXR (NR concentration 90 nM, RXRa partner concentration 30 nM)
Outline: as §1

[11] = system: PPARg:RXRa DBDmut IVT, anti-RXR (DBD mutation: RXRa K156A/R161A, NR concentration 270 nM, RXRa partner concentration 90 nM)
Outline: as §1

[12] = system: PPARg:RXRa IVT, anti-PPARg (NR concentration 270 nM, RXRa partner concentration 90 nM)
Outline: as §1

[13] = system: PPARg DBDmut:RXRa IVT, anti-PPARg (DBD mutation: PPARg1 K132A/R137A, NR concentration 270 nM, RXRa partner concentration 90 nM)
Outline: as §1

[14] = system: PPARg DBDmut IVT, anti-PPARg (DBD mutation: PPARg1 K132A/R137A, NR concentration 270 nM)
Outline: as §1

[15] = system: PPARg homodimer (NR concentration 180 nM)
Outline: as §1

[16] = system: PXR:RXRa (NR concentration 270 nM, RXRa partner concentration 90 nM)
Outline: as §1

[17] = system: PXR homodimer (NR concentration 270 nM)
Outline: as §1

[18] = system: RARa:RXR (NR concentration 270 nM, RXRa partner concentration 90 nM)
Outline: as §1

[19] = system: RARa homodimer (NR concentration 270 nM)
Outline: as §1

[20] = system: RARb:RXRa (NR concentration 270 nM, RXRa partner concentration 90 nM)
Outline: as §1

| Sequence | PBM binding z-score [1] | PBM binding z-score [2] | PBM binding z-score [3] | PBM binding z-score [4] | PBM binding z-score [5] | PBM binding z-score [6] | PBM binding z-score [7] | PBM binding z-score [8] | PBM binding z-score [9] | PBM binding z-score [10] | PBM binding z-score [11] | PBM binding z-score [12] | PBM binding z-score [13] | PBM binding z-score [14] | PBM binding z-score [15] | PBM binding z-score [16] | PBM binding z-score [17] | PBM binding z-score [18] | PBM binding z-score [19] | PBM binding z-score [20] |
| --- | --- | --- | --- | --- | --- | --- | --- | --- | --- | --- | --- | --- | --- | --- | --- | --- | --- | --- | --- | --- |
| CGTCCAAGGTCAGCAGTTCAGTGAAAGCGACGTG | 5.17 | 3.5 | 0.594 | 2.73 | -0.167 | 4.42 | 2.78 | 3.37 | 0.482 | 1.82 | 2.51 | 2.84 | 0.0799 | 0.847 | 1.67 | 3.52 | 1.29 | 3.96 | 0.38 | 5.29 |
| TCGAGAAGGTTAGTCGGGGCATTCAGCCAACATA | 0.663 | 0.631 | -0.271 | 0.863 | -0.323 | 1.32 | 0.00646 | 1.2 | 1.72 | 1.33 | 1.32 | 0.682 | -0.513 | -0.49 | 0.545 | 0.807 | 0.434 | 0.664 | -0.434 | 1.36 |
| AGTCAAAGATCAGGACGAGGTAACGTAAAGCACG | 0.107 | -0.519 | -0.426 | -0.362 | -0.522 | 0.273 | 1.18 | 0.619 | 0.0734 | 0.677 | -0.64 | 0.122 | 0.0525 | 0.169 | -0.153 | -0.236 | -0.419 | 0.336 | 0.445 | 0.247 |
| AATACAGCGTCACTAGGCCAGAGTAGGTACGAAT | -0.287 | -0.499 | -0.588 | -0.808 | -0.279 | 0.0154 | 0.87 | 0.513 | 0.103 | 0.0712 | 0.487 | 1.5 | -0.275 | 0.0334 | -0.38 | -0.519 | -0.407 | -0.516 | -0.0306 | -0.113 |
| GGAACGAGGGCAAGTAGATAGCAGAGTTTGATGG | 0.456 | 0.278 | -0.397 | -0.016 | -0.00645 | 1.36 | 1.21 | 0.904 | 0.0838 | 0.493 | 3.61 | 2.59 | -0.498 | -0.505 | -0.0596 | 0.344 | 0.589 | 0.247 | -0.258 | 2.46 |
| TCTGCTAGGTCAGTTGGTTAGCTAACGAGCTGCC | 0.851 | 0.567 | -0.601 | 0.643 | 0.257 | 1.05 | 0.0463 | 1.19 | 1.17 | 1.34 | 2.45 | 2.82 | -0.493 | -0.0218 | -0.654 | 0.251 | -0.819 | 0.432 | -1.34 | 3.29 |
| AATCAAAGTTCACTAGGTAACGTAAGATTCAGCT | 4.99 | 5.49 | 4.91 | 3.21 | 1.43 | 4.48 | 5.39 | 4.91 | 2.47 | 3.92 | 2.41 | 4.17 | 1.22 | 1.64 | 2.31 | 3.75 | 2 | 2.5 | 1.15 | 4.72 |
| GGAACGAGGGCAAGCTGATAGCAGAGTTTGATGG | 0.351 | 0.065 | -0.473 | 0.0396 | -1.04 | 1.37 | 0.979 | 0.733 | -0.285 | 0.3 | 3.83 | 2.53 | -0.705 | -0.924 | -0.391 | 0.149 | 0.429 | -0.0859 | -0.744 | 2.46 |
| TAGCCTAGGTCTGATCGGGCCAGTATACGCTATA | -0.28 | -0.943 | -0.639 | -0.94 | -1.01 | -0.144 | 0.0558 | -0.669 | -0.329 | -0.45 | -0.797 | -0.522 | -0.763 | -0.994 | -0.906 | -0.673 | -1.05 | -0.33 | -1.47 | -0.362 |
| CTTACAGGGTCAGCTAGGCCAGAGTAGGGACGGC | 4.5 | 2.83 | -0.519 | 2.04 | -0.147 | 4.25 | 2.76 | 3.24 | 0.782 | 2.02 | 2 | 2.59 | -0.146 | -0.1 | 0.148 | 1.88 | -0.368 | 2.75 | 0.0802 | 4.04 |
| TTATATAGGTAATACAGGTGAAAGTCGGCATCTA | 0.622 | 1.12 | 0.509 | 0.772 | 0.539 | 2.7 | 3.5 | 3.07 | 2.07 | 2.5 | 6.01 | 5.97 | 1.64 | 2.72 | 1.34 | 0.367 | 0.343 | 0.639 | 1.4 | 0.616 |
| CGCCCAAGGTCAGAGAGGTCAGTGAATGCCGAGT | 6.04 | 4.89 | 3.24 | 4.24 | -0.135 | 4.86 | 3.1 | 4.03 | 0.767 | 2.55 | 2.95 | 2.94 | -0.485 | -0.732 | 3.98 | 5.86 | 11.8 | 5.47 | 3.01 | 5.09 |
| GCTCTGAGGACAAGGTCAGAGCTTTGTCCGTAGA | 1.69 | 1.56 | -0.176 | 1.45 | -0.782 | 2.3 | 1.02 | 2.06 | 0.095 | 1.22 | 0.898 | 1.09 | -0.229 | -0.596 | 0.274 | 2 | -0.088 | 2.88 | -0.844 | 3.61 |
| CATACAGGGTCAGCTAGGCCAGAGGAGGGACGGC | 4.49 | 3.1 | -0.068 | 2.08 | 0.388 | 4.31 | 3.63 | 2.81 | 0.595 | 1.67 | 0.736 | 2.07 | 1.18 | 1.1 | 1.66 | 2.15 | -0.08 | 3.04 | 0.169 | 4.16 |
